Giardia FBPA inh: qHTS Assay for Inhibitors of Fructose-1,6-bisphosphate Aldolase from Giardia Lamblia | actives 0.71% (n = 290,000) | A8B2U2 | Potency, µM (highest dose often 59.6 µM), without a hit: at the highest dose activity, negative = inhibition, hits mostly inhibitors | purified Giardia FBPA | AID 2451, 2010; also: nearly all actives have a fitted effect of over 55% in size
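40 nM FBPA preincubated 10 min at RT with compound (up to 57.5 uM final), then substrate plus GAPDH/TPI/NAD/arsenate coupling and diaphorase/resazurin added. Fluorescence read after 20 min at RT, 525/598 nm.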
Sm TGR inh: qHTS Assay for the Inhibitors of Schistosoma Mansoni Peroxiredoxins; actives 3% (n = 360,000); purified TGR, DTNB reduction, TNB absorbance 405 nm; AID 485364, 2010; Potency, µM (series often up to 114 µM), for the others: top-dose activity change, negative = inhibition, usual class: inhibitors; Schistosoma mansoni thioredoxin glutathione reductase (TGR), Q962Y6; also: nearly all actives have a fitted effect of over 60% in size
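TGR 20 nM + NADPH 100 uM (dispensed conc.), cpd preinc 15 min RT; start with NADPH (500 uM addition) then DTNB (15 mM addition). Kinetic TNB absorbance, 405 nm filter. Four-parameter Hill fit across titration.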
AmpC detergent: qHTS Inhibitors of AmpC Beta-Lactamase (assay with detergent); Potency, µM (highest dose often 114 µM), inactives show top-dose activity change, negative = inhibition, most hits filed as inhibitors; AmpC hydrolysis of nitrocefin, absorbance 480 nm, 0.01% Triton; P00811; AID 485294, 2010; actives 0.041% (n = 370,000);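 also: 0% = no-compound wells and -100% = no-enzyme wells; nearly all actives have a fitted effect of over 25% in size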
Target sequence (P00811 whole entry, looked up): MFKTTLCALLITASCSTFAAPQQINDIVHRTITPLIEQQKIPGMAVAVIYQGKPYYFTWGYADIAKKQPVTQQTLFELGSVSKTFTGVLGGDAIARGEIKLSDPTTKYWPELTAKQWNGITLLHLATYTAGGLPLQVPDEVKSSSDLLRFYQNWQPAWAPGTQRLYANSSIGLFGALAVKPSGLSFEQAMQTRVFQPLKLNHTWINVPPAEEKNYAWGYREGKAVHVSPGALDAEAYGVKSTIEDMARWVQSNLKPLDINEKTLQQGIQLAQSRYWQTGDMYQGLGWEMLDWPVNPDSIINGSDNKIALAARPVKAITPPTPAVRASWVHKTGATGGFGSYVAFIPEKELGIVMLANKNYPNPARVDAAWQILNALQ
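20 mM phosphate pH 7.0 + 0.01% (detergent screen) or 0.0001% Triton X-100; 5.3 nM AmpC reagent; cpd preinc 15 min RT; nitrocefin (800 uM stock) to start; A480 q20 s × 4 min; Activity was normalised to no-enzyme and no-compound control wells.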
AmpC no deterg: qHTS Inhibitors of AmpC Beta-Lactamase (assay without detergent). actives 0.52% (n = 330,000). AmpC nitrocefin hydrolysis, absorbance 480 nm, 0.0001% Triton. P00811. Potency, µM (titrated, usually from 57.1 µM), without a hit: at the top dose activity change, negative = inhibition, most hits filed as inhibitors;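 also: plate controls were no compound for no effect and no enzyme for full effect; nearly all actives have a fitted effect of over 20% in size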
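AmpC (5.3 nM in the dispensed reagent) in 20 mM phosphate pH 7.0 with 0.01% (detergent screen) or 0.0001% Triton X-100 was preincubated with compounds for 15 min at room temperature. Nitrocefin was then added from an 800 uM solution, and hydrolysis was followed at 480 nm.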
An asterisk follows results filed as active; ? = inconclusive; . = no result given; [ ] = remark or other dose. Sampled rows, rich in hits. Any-hit rate of the full collection: about 3.6%. Calls follow the shape of the dose curve; as a rule, active = well fitted curve in the direction sought with a large enough effect; inconclusive = small, poorly fitted or top-dose-only effect, or another doubt; inactive = no such curve, though single readings can be large; an effect the other way counts as inactive or inconclusive. Unless noted, % is scaled to controls: 0 for no effect and ±100 for the full control effect; potency is read from the fitted curve at half-maximal effect.

SMILES | Giardia FBPA inh | Sm TGR inh | AmpC detergent | AmpC no deterg
CCOc1ccc(-c2nc(S(=O)(=O)c3ccccc3)c(N3CCC(C(N)=O)CC3)o2)cc1 | . | 35µM* | 3% | 16%
CCC1OC23CCCCC2C(C#N)(C(=N)O3)C1(C#N)C#N (configuration not stated) | . | ? | -8% | -10%
COCCN1C(=O)NC(=O)/C(=C\c2ccc(F)cc2)C1=O | -5% | ? | -2% | -14%
O=c1[nH]nc(Cc2ccc(-c3cccc(Cl)c3)o2)c2ccccc12 | -1% | -30% | 0% | ?
COc1ccc2cc(C3CC(c4ccco4)=NN3S(C)(=O)=O)c(Cl)nc2c1 (configuration not stated) | -9% | 6.3µM* | 2% | 35%
Cc1cc(C)cc(NC(=O)CCN2C(=O)c3ccccc3Sc3ncccc32)c1 | . | 40µM* | -1% | .
O=[N+]([O-])c1nn(-c2ccc3c(c2)OCCO3)n(O)c1=NCCC1=CCCCC1 | -5% | 25µM* | -4% | -27%
COC(=O)c1ccccc1NC(=O)c1ccc2c(c1)OCCO2 | -2% | 17% | -11% | -28%
CC(C)[C@H](NC(=O)[C@@H]1Cc2ccccc2CN1C(=O)OC(C)(C)C)C(=O)NCC1CCCO1 (some centres not stated) | 2% | -3% | 1% | 52%
Cc1ccc(SC[C@H](c2ccccc2)N2CCN(C)CCC2=O)cc1 | 3% | 40µM* | 4% | 103%
CCOc1ccccc1-c1c2cc(O)c(=O)cc-2oc2cc(O)c(O)cc12 | 6.3µM* | 45µM* | ? | -55%
CCOc1ccccc1N1C(=O)CC(Sc2n[nH]c(-c3ccccc3)n2)C1=O (configuration not stated) | -21% | 0.56µM* | -4% | -27%
Cc1cc(C)c(OCC(=O)OCCNC(=O)c2cccnc2)c(C)c1 | -9% | 35µM* | ? | -17%
COc1ccc(Br)c(C(=O)OCC(=O)N2CCC(Cc3ccccc3)CC2)c1 | . | -5% | 9% | 5%
COC(=O)C1=C(C)NC(=O)/C1=C\c1cc(C)n(-c2ccccc2F)c1C | ? | 14µM* | -4% | -24%
Cn1c(=O)c(-c2cc(=O)[nH][nH]2)c(O)c2ccccc21 | -19% | 7% | -6% | -45%
O=C(Nc1ccc2nc(-c3ccccc3)[nH]c2c1)c1ccco1 | -5% | 28µM* | 3% | -24%
CN(CC1CCOCC1)C(=O)CC1C(=O)NCCN1Cc1ccc(Cl)c(F)c1 (configuration not stated) | -21% | 28µM* | 0% | 38%
CCCCc1cc(=O)oc2cc(C)c(CN3CCCC3)c(O)c12 | -20% | -6% | -14% | 16µM*
CC(C)NC(=O)Nc1ccc2c(c1)C(=O)N([C@H](C)CO)C[C@@H](C)[C@@H](CN(C)C(=O)NC1CCCCC1)O2 | . | . | . | 93%
COc1ccc(NC(=O)CSc2nc3c(c(=O)n2-c2ccccc2OC)SCC3)cc1 | -13% | 5% | -11% | 35µM*
COc1ccc(/C=N/OCC(=O)N=Nc2c(O)[nH]c3ccc(Br)cc23)cc1 | -2% | -1% | ? | 1µM*
O=C(NC1(C(F)(F)F)Oc2ccccc2O1)N1CCCC1 | -9% | 40µM* | 5% | -5%
O=C(Cl)COCc1ccccc1 | 0% | . | . | .
CC(C)CC(OC(=O)c1ccco1)C(=O)NC1CCCCC1 (configuration not stated) | 12% | -10% | 32µM* | 13%
SMILES | Giardia FBPA inh | Sm TGR inh | AmpC detergent | AmpC no deterg
Cc1cc(C)c(NC(=O)CN2c3ccccc3S(=O)(=O)c3ccccc32)c(C)c1 | . | 0% | 23% | .
O=C(O)CCCN1C(=O)/C(=C/c2ccc(-c3nc4ccccc4s3)o2)SC1=S | -22% | ? | -6% | -24%
COc1ccccc1CN1CCN(C2CCN(C(=O)Nc3ccccc3)CC2)C(=O)C1=O | . | 2% | 12% | .
COc1cccc(NC(=O)c2nc(S(C)(=O)=O)ncc2Cl)c1 | 11% | 10µM* | -12% | 0%
Cc1cc(C)n(CC(C)O)c(=O)c1C#N (configuration not stated) | 0% | -5% | 0% | 0.32µM*
COCCn1c(SCC(=O)c2c(N)n(C3CC3)c(=O)[nH]c2=O)nnc1-c1cccc(C)c1 | . | -3% | -4% | -13%
O=C(O)c1ccc(NC(=S)NC(=O)c2cccc(COc3ccccc3)c2)cc1 | -2% | 25µM* | 2% | -47%
Cc1cccc(-c2noc(CCCC(=O)NC3CCCC3)n2)c1 | 6% | 7% | -13% | 4%
COCCOC(=O)C1=C(C)NC(=O)NC1c1ccc(-c2cc(Cl)ccc2Cl)o1 (configuration not stated) | 0% | 18µM* | -7% | 4%
CC(C)(C)OC(=O)C[C@@H]1C/C=C\C[C@H](CC(=O)NCCO)C(=O)NC[C@H](c2ccccc2)OC1=O | . | . | . | 52%
CCN(CC)S(=O)(=O)c1ccc(Cl)nc1 | 5% | 21% | 4% | -22%
Cc1ccc(NC(=O)CCN2CC(C)OC(C)C2)cc1 (configuration not stated) | ? | 0% | ? | -14%
O=C(/C=C/c1ccco1)Nc1cccc(C(=O)Nc2ccccc2C(=O)O)c1 | -3% | 4µM* | 0% | -46%
CN(C)/N=C/c1ccc(Sc2ccc([N+](=O)[O-])cc2[N+](=O)[O-])o1 | -9% | 28µM* | -16% | -17%
O=C(CCS(=O)(=O)c1cccc2nonc12)Nc1c(F)cccc1F | . | 11µM* | ? | .
CCN(CC)S(=O)(=O)c1cccc(C(=O)NC(Cc2c[nH]c3ccccc23)c2nnc3n2CCC3)c1 (configuration not stated) | 3% | -11% | -6% | 174%
CCOC(=O)c1c(NC(=O)Cc2coc3cc(C)cc(C)c23)sc2c1CCC2 | . | 4% | -8% | .
CCSc1nnc(NC(=O)C2Cc3ccccc3CN2C(=O)c2ccco2)s1 (configuration not stated) | -14% | 32µM* | ? | -18%
O=C(/C=C/c1cccc([N+](=O)[O-])c1)N1CCN(S(=O)(=O)c2cccs2)CC1 | 0% | -1% | 8% | -17%
O=C(CN1CCCC1)Nc1cc(C(F)(F)F)ccc1Cl | 5% | 45% | ? | -19%
Cc1ccc(C)c(N2CCN(C(=O)c3cc4c(=O)n(Cc5cccs5)ccc4nc3C)CC2)c1 | . | 2% | 20% | .
CN(Cc1ccccc1)C(=O)CCS(=O)(=O)c1ccc2c(c1)n(C)c(=O)c(=O)n2C | 7% | 22µM* | ? | 0.5µM*

Screens as filed in PubChem.
